Screening results as filed in PubChem BioAssay.
HCV inhibitor: blocks hepatitis C virus; Huh7.5.1 HCVcc-Cre infection, luciferase reporter, 44 h; Potency, µM (titrated, usually from 41.8 µM), without a hit: at the highest dose activity change, negative = inhibition, hits mostly inhibitors; 340,000 tested, 3.4% active; AID 651820
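1,000 cells/well; 4 h culture; + compound; + HCVcc-Cre (~0.5 moi); 44 h; luciferase substrate, RT 15 min; read 15 sec.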
AmpC inh detg: blocks E. coli AmpC beta-lactamase in detergent assay | AmpC hydrolysis of nitrocefin, absorbance 480 nm, 0.01% Triton | 370,000 tested, 0.041% active | Potency, µM (highest dose often 114 µM), without a hit: at the highest dose activity change, negative = inhibition, usual class: inhibitors | P00811;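 note: 0% = no-compound wells and -100% = no-enzyme wells; nearly all actives have a fitted effect of over 25% in size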
Target sequence (P00811 whole entry, looked up): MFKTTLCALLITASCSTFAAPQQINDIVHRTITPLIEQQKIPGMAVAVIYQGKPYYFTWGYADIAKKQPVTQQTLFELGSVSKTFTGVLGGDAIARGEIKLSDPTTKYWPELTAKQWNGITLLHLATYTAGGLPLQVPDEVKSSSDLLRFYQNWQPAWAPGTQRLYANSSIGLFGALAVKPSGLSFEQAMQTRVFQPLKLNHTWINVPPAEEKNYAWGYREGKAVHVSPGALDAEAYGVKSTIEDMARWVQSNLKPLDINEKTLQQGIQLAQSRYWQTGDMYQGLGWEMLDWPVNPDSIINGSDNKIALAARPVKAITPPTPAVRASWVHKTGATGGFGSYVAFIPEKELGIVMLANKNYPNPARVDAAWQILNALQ
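AmpC (5.3 nM in the dispensed reagent) in 20 mM phosphate pH 7.0 with 0.01% (detergent screen) or 0.0001% Triton X-100 was preincubated with compounds for 15 min at room temperature. Nitrocefin was then added from an 800 uM solution, and hydrolysis was followed at 480 nm.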
AMA1 RON2 block: inhibitors of Plasmodium falciparum AMA1-RON2 interaction; AlphaScreen AMA1-biotinylated RON2 peptide binding; Potency, µM (titrated, usually from 58.2 µM), without a hit: at the top dose activity change, negative = inhibition, most hits filed as inhibitors; 360,000 tested, 0.2% active;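 note: 0% = vehicle wells and -100% = peptide control; nearly all actives have a fitted effect of over 45% in size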
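AMA1 (3D7) with his tag at 25 nM final met compounds first, then biotinylated RON2 peptide at 25 nM; detection used donor plus acceptor beads, 10 µg/mL apiece, read by AlphaScreen after 30 min at room temperature.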
AmpC no deterg: blocks E. coli AmpC beta-lactamase in detergent-free assay. P00811. AmpC nitrocefin hydrolysis, absorbance 480 nm, 0.0001% Triton. 330,000 tested, 0.52% active. Potency, µM (highest dose often 57.1 µM), inactives show at the top dose activity change, negative = inhibition, usual class: inhibitors;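 note: plate controls were no compound for no effect and no enzyme for full effect; nearly all actives have a fitted effect of over 20% in size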
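20 mM phosphate pH 7.0 + 0.01% (detergent screen) or 0.0001% Triton X-100; 5.3 nM AmpC reagent; cpd preinc 15 min RT; nitrocefin (800 uM stock) to start; A480 q20 s × 4 min; Activity was normalised to no-enzyme and no-compound control wells.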
Pf growth 96h: P. falciparum growth inhibition at 96 hours; AID 504834; 320,000 tested, 6.9% active; P. falciparum luciferase reporter growth, 96 h; Potency, µM (highest dose often 28.7 µM), inactives show at the highest dose activity change, negative = inhibition, actives largely listed as inhibitors
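Erythrocytes infected with luciferase-expressing P. falciparum were dispensed at 2% hematocrit and 0.05% parasitemia (final), then incubated with compounds 96 hours at 37 C in 5% CO2. Luminescence after detection reagent addition reported growth.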
Pf growth 48h: inhibits P. falciparum growth in the first generation, 48 h | P. falciparum luciferase growth in erythrocytes, 48 h | Potency, µM (top dose mostly 28.7 µM), for inactives: at the top dose activity change, negative = inhibition, usual class: inhibitors | 310,000 tested, 5.9% active
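Firefly luciferase activity from engineered P. falciparum reports growth; inhibitors lower the luminescent signal. Cultures contained 2% hematocrit erythrocytes at 0.1% final parasitemia.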
* = called active by the depositor; ? = inconclusive; . = not tested or not shown; [ ] = remark or other dose. Rows were chosen to be rich in hits. Some 11% of all compounds tested hit in one or more screens of this group. Calls come from the whole dose curve; as a rule, active = well fitted curve in the direction sought with a large enough effect; inconclusive = small, poorly fitted or top-dose-only effect, or another doubt; inactive = no such curve, though single readings can be large; an effect the other way counts as inactive or inconclusive. Unless noted, % is set by controls: 0 for no effect and ±100 for the full control effect; potency is the fitted concentration of half-maximal effect.

SMILES | HCV inhibitor | AmpC inh detg | AMA1 RON2 block | AmpC no deterg | Pf growth 96h | Pf growth 48h
O=C(Nc1nc2c(s1)CCCC2)c1ccc(Br)o1 | ? | -13% | -7% | -39% | 46% | 107%
NNc1nc2c(-c3cccc(C(F)(F)F)c3)nnn2c2ccccc12 | 14µM* | -1% | 134% | -36% | 26% | 6.6µM*
O=[N+]([O-])c1ccc2[nH]c(O)c(N=NC(=S)NCC3CCCO3)c2c1 (configuration not stated) | -12% | 0% | 52% | -20% | 10% | 14%
N=c1ccn(Cc2ccccc2Cl)cc1 | 2.5µM* | 3% | 8% | -2% | . | 4.7µM*
Nc1nc(NCCCN2CCOCC2)nc(NCc2ccccc2)c1[N+](=O)[O-] | ? | 6% | -19% | 34% | ? | ?
O=C1/C(=C/c2cccnc2)CC/C1=C\c1cccnc1 | 2% | 2% | -3% | 7% | ? | ?
COc1ccccc1-n1c(/C=C/c2ccc(O)cc2)nc2ccccc2c1=O | ? | -14% | 4% | -32% | -7% | 13µM*
CCC(Oc1ccccc1)C(=O)Nc1cc(Cl)ccc1-n1cncn1 (configuration not stated) | -17% | ? | 0% | 17% | 12µM* | 4.1µM*
O=c1cc(CSc2ccccn2)c2ccccc2[nH]1 | 4% | -12% | -1% | -9% | 9.3µM* | 7%
CCCCCNC(=O)c1cc(S(=O)(=O)N2CCCC2)ccc1F | 26% | -10% | 20% | -7% | 12µM* | -14%
COc1ccc(OC)c(-c2cc(C(=O)N3CCc4ccccc4C3)no2)c1 | 6% | ? | 0% | 12% | 9.3µM* | 22%
O=c1oc2ccccc2cc1-c1csc(Nc2nc3ccc(F)cc3s2)n1 | -4% | 1% | . | -27% | ? | 2%
CC(C)(C)n1nnnc1C(c1ccc(Cl)cc1)N(Cc1cccnc1)Cc1ccco1 (configuration not stated) | ? | ? | 10% | 54% | 24% | ?
S=C1SCN(Cc2ccco2)CN1Cc1ccco1 | 14µM* | -8% | 71% | -20% | 4.7µM* | ?
Cc1ccc(CSCCNC(=O)C2CCN(S(=O)(=O)Cc3ccccc3)CC2)cc1 | . | -3% | . | . | . | .
COc1cccc(N(CC(=O)NC2CCCCC2)C(=O)CCC(=O)Nc2nccs2)c1 | -27% | 0% | -1% | 19% | 12µM* | ?
COC(=O)C1=C(c2ccc(Cl)c(C(F)(F)F)c2)C[C@@H]2CC[C@H]1N2C(=O)N1CCCC1 | 32µM* | 10% | -4% | 198% | ? | 12µM*
CCOC(=O)c1c(C)[nH]c(C)c1S(=O)(=O)N(C)CC(=O)Nc1ccc(C)cc1C | . | 1% | . | . | . | .
COc1cc(OC)c2c(=O)cc(-c3ccccc3)oc2c1 | ? | 8% | -5% | 127% | 174% | 132%
CCCCCC=CCC=CCCCCCCCC(=O)OCC | . | . | . | . | 2% | -6%
CCN(CC)S(=O)(=O)c1ccc2c(c1)nc(SCC(=O)NC1CC1)n2-c1ccccc1OC | ? | ? | 9% | 171% | ? | 5.9µM*
COC(=O)COc1c(Cl)cc(Cl)c2ccc(C)nc12 | 5% | 1% | 4% | -7% | -30% | 0%
COc1cc(C(=S)N2CCOCC2)ccc1OC(=O)c1cc([N+](=O)[O-])c(C)c([N+](=O)[O-])c1 | 0% | -15% | 2% | -43% | 1.7µM* | -1%
O=C(Cn1c(-c2ccccc2)c[n+]2ccsc12)c1ccc([N+](=O)[O-])cc1 | 10µM* | 1% | 32% | -15% | ? | 11%
O=C(Cn1ncn2c(cc3ccccc32)c1=O)NCc1ccc(F)cc1 | . | 7% | . | . | . | .
SMILES | HCV inhibitor | AmpC inh detg | AMA1 RON2 block | AmpC no deterg | Pf growth 96h | Pf growth 48h
COc1cccc(CNCCSc2nnnn2C)c1OCc1ccc(Cl)cc1 | . | 0% | . | . | . | .
Cc1cc(N2CCN(C)CC2)ccc1NC(=O)c1cccc(S(=O)(=O)N2CCc3ccccc3C2)c1 | ? | -8% | ? | 129% | 10µM* | ?
C=CCN1CC[C@]23c4c5ccc(O)c4OC2C(=O)CC[C@@]3(O)C1C5 (some centres not stated) | 2.5µM* | -10% | 10% | -13% | 83% | -8%
O=S(=O)(Nc1cc(Sc2cccc3cccnc23)c(O)c2ccccc12)c1ccccc1 | ? | -9% | . | -10%[2.29 µM] | 243% | 3.3µM*
CC(C)(C)OC(=O)NCCCCCNC(=O)c1[nH]cnc1C(=O)Nc1cccc(Cl)c1 | 5% | 2% | 55% | -9% | ? | ?
COC1C=CC=C(C)C(=O)NC2=CC(=O)C(N)=C(CC(C)CC(OC)C(O)C(C)C=C(C)C1OC(N)=O)C2=O (configuration not stated) | ? | . | 2% | . | . | .
CC(=O)OC(C(=O)N1CCN(c2ccc(F)cc2)CC1)c1ccccc1 (configuration not stated) | 7% | 8% | 0% | 61% | 12µM* | 32%
CCOc1ccc(NC(=O)CN(C)C(=O)c2cc(-c3ccncc3)nc3ccccc23)cc1OCC | ? | ? | -13% | 86% | ? | ?
c1ccc2cc(CN3CCOCC3)ccc2c1 | 9% | -7% | -6% | . | 7% | 5%
Cc1ccccc1OCc1nnc(SCC(=O)Nc2ccc3c(c2)OCO3)n1C | -10% | ? | 1% | -2% | ? | -7%
CC(=O)c1cccc(OCC(=O)N2CCN(c3ccc(C(F)(F)F)cn3)CC2)c1 | ? | 0% | 6% | 51% | 7.4µM* | -28%
COc1ccc(C(O)c2cc(OC)ccc2OP(=O)(N(C)C)N(C)C)cc1 (configuration not stated) | 2% | -12% | -5% | 26% | 5.2µM* | 10µM*
COc1ccc(C(=O)NCCn2cc(SCC(=O)NCCc3ccc(OC)c(OC)c3)c3ccccc32)cc1 | . | -3% | . | . | . | .
O=C(Nc1cccc(-c2nc3cccnc3s2)c1)c1cccc(Br)c1 | . | 19% | . | . | . | .
Cc1ccc(-c2cc(-c3ccc(C)cc3)[n+](-c3ccc(C(=O)[O-])cc3)c(-c3ccc(C)cc3)c2)cc1 | 2.5µM* | -5% | 4% | 126% | ? | 3.7µM*
Cc1ccc(-n2nc3c(=O)n(CCCC(=O)NCc4ccc(C)o4)nc(C)c3c2C)cc1 | -29% | 0% | -2% | 68% | ? | 10µM*
